Experimental findings from PubChem BioAssay (NCATS) are described below.

Structures are written as SMILES. Inconclusive results are not listed. Entries that show only a call come without a potency. Activity calls are given as the source filed them. Calls come from the whole dose curve; as a rule, active = well fitted inhibition curve with a large enough effect; inconclusive = small, poorly fitted or top-dose-only effect; inactive = flat fitted curve, though single readings scatter.

For this assay, the target named is Calcium and integrin-binding protein 1 (Homo sapiens) (UniProt Q99828). Put plainly: Primary qHTS for Identification of Calcium Integrin Binding Protein 1 (CIB1) Competitor (AID 1508620).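 Note: GST tagged CIB1 binding a fluorescein labelled alphaIIb integrin peptide tracer; top concentration of the series differs between compounds.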 The following applies: CIB1-GST / FITC-alphaIIb peptide fluorescence polarization; series mostly up to 114 µM. In short, it runs like this: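 CIB1-GST (1 uM final) and compound incubated 15 min at room temperature before adding FITC-alphaIIb peptide tracer (100 nM final). Competition for binding read by fluorescence polarization (ex 480, em 540) after another 15 min at room temperature.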
Calcium and integrin-binding protein 1 (Homo sapiens), sequence (Q99828 whole entry, looked up): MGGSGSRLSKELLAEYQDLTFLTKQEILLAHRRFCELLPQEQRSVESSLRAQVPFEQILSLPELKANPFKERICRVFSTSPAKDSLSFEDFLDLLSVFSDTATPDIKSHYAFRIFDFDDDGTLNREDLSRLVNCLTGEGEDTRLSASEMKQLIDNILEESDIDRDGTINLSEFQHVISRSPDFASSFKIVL
Consider `Cc1c(NC(=O)c2cc(C(N)=O)nc3cc(F)ccc23)c(C(F)(F)F)nn1Cc1ccc(C#N)cc1`, for which the Potency result was “inactive”.

With `Clc1cc2c(NC3CCCC3)nnc(-c3ccncc3)c2cc1Cl`, the Potency entry was “inactive”.

For the compound `C=C1CCC2C(C)(C(=O)O)CCCC2(C)C1CCC(C)CC(=O)O` (stereo not drawn), the Potency result is “inactive”.

On to `CC1(C)CC[C@]2(C(=O)O[C@@H]3O[C@H](CO)[C@@H](O)[C@H](O)[C@H]3O)CC[C@]3(C)C(=CCC4[C@@]5(C)C[C@@H](O)[C@H](O)[C@](C)(C=O)C5CC[C@]43C)[C@@H]2[C@@H]1O` (stereo partly drawn), for which the Potency entry was “inactive”.

In the case of `COC(=O)C1=COC(OC2OC(CO)C(O)C(O)C2O)C2C1C=CC2(O)CO` (stereo not drawn), the Potency entry is “inactive”.

On to `CCCOC(c1cc2nccc(C(=O)O)c2[nH]1)c1ccccc1Cl` (stereo not drawn), for which the Potency entry was “inactive”.

Consider `CC1(C)C2CC(OC3OC(COC4OCC(O)(CO)C4O)C(O)C(O)C3O)C1(C)CC2O` (stereo not drawn), for which the Potency result was “inactive”.

Regarding `CC(C)=CC/C=C(\C)[C@H]1CC[C@]2(C)[C@@H]1[C@H](O)C[C@@H]1[C@@]3(C)CC[C@H](O)C(C)(C)[C@@H]3[C@@H](O[C@@H]3O[C@H](CO)[C@@H](O)[C@H](O)[C@H]3O)C[C@]12C`, the Potency result is “inactive”.

As for `CO[C@@H](C)Cn1c(=O)n(C)c2cnc3ccc(-c4cncc(C(C)(C)O)c4)cc3c21`, the Potency entry was “inactive”.

On to `CC(C)C(C(=O)N(C)C(C)C(N)=O)N(C)C(=O)C1CCCN1C(=O)/C=C/C=C/C(O)C(C)O` (stereo not drawn), for which the Potency result is “inactive”.

For `CC1C(=O)OCC2=CCN3CCC(OC(=O)C(C)(O)C1(C)O)C23` (stereo not drawn), the Potency result was “inactive”.

Take `COc1ncc(Nc2ncc([C@@H](C)N3CCN(S(C)(=O)=O)CC3)cc2-c2nc(C)nc(N)n2)cc1F`: the Potency result was “inactive”.

For the compound `C=C[C@H]1C(O[C@@H]2O[C@H](CO)[C@@H](O)[C@H](O)[C@H]2O)OC=C2C(=O)N3CCc4c([nH]c5ccccc45)C3CC21` (stereo partly drawn), the Potency entry is “inactive”.

As for `CC(=O)O[C@H]1[C@H](O[C@H]2[C@@H]3C=CO[C@@H](O[C@@H]4O[C@H](CO)[C@@H](O)[C@H](O)[C@H]4O)[C@@H]3[C@@]3(CO)O[C@@H]23)O[C@@H](C)[C@H](OC(=O)/C=C/c2ccccc2)[C@H]1OC(=O)/C=C/c1ccccc1`, the Potency entry is “inactive”.

For the compound `CC1=CC2C(CC1OC1OC(CO)C(O)C(O)C1O)C(C)CC(=O)C2C(C)C` (stereo not drawn), the Potency result is “inactive”.

For `CCC1C(=O)N(C)c2cnc(Nc3ccc(C(=O)NC4CCC(N5CCN(CC6CC6)CC5)CC4)cc3OC)nc2N1C(C)C` (stereo not drawn), the Potency entry is “inactive”.

With `CC1=CC(=O)CC(C)(CO)C1(O)/C=C/C(C)O[C@@H]1O[C@H](CO)[C@@H](O)[C@H](O)[C@H]1O` (stereo partly drawn), the Potency result is “inactive”.

Consider `COc1cc(C)c(C(=O)Oc2cc(C)c(C(=O)Oc3cc(C)c(C(=O)NC(C)C(=O)O)c(O)c3)c(O[C@@H]3O[C@H](CO)[C@@H](O)[C@H](O)[C@H]3OC(C)=O)c2)c(OC)c1` (stereo partly drawn), for which the Potency entry is “inactive”.

For `CC1(C)CCC2(C(=O)OC3OCC(O)C(O)C3O)CCC3(C)C(=CCC4C5(C)CC(O)C(OC6OC(COC7OCC(O)C(O)C7O)C(O)C(O)C6O)C(C)(C)C5CCC43C)C2C1` (stereo not drawn), the Potency result is “inactive”.

Regarding `C=CC[C@]12C[C@@H](OC)C(=O)C(OC)=C1O[C@@H](c1cc(OC)c3c(c1)OCO3)[C@@H]2C`, the Potency result was “inactive”.

In the case of `O=C(O)Cc1cn(C2OCC(O)C(O)C2O[C@@H]2O[C@H](CO)[C@@H](O)[C@H](O)[C@H]2O)c2ccccc12` (stereo partly drawn), the Potency entry was “inactive”.

Regarding `CC1(C)CC[C@]2(C(=O)O)[C@H](O)C[C@]3(C)C(=CCC4[C@@]5(C)CC[C@H](O[C@@H]6O[C@H](CO[C@@H]7OC[C@H](O)[C@H](O)[C@H]7O[C@@H]7OC[C@@H](O)[C@H](O)[C@H]7O)[C@@H](O)[C@H](O)[C@H]6O[C@@H]6O[C@H](CO)[C@@H](O)[C@H](O)[C@H]6O)C(C)(C)C5CC[C@]43C)[C@@H]2C1` (stereo partly drawn), the Potency entry was “inactive”.

For the compound `COc1cc(O)cc(/C=C/c2ccc(O[C@@H]3O[C@H](CO)[C@@H](O)[C@H](O)[C@H]3O)cc2)c1`, the Potency result was “inactive”.

As to `CC(C)=CCC(O)/C(C)=C/CO[C@@H]1O[C@H](CO)[C@@H](O)[C@H](O)[C@H]1O` (stereo partly drawn), the Potency entry is “inactive”.

Regarding `C=C(C(=O)O)C1CCC2(C)CCCC(C)(O)C2C1` (stereo not drawn), the Potency entry was “inactive”.

On to `C=C(C(=O)O)C1CCC2(C)CCC(O)C(C)(O)C2C1` (stereo not drawn), for which the Potency entry was “inactive”.

Turning to `C[C@H]1CC[C@@]2(OC1)O[C@H]1CC3C4CC[C@H]5C[C@@H](O)[C@H](O)C[C@]5(C)C4=CC(=O)[C@]3(C)[C@H]1[C@@H]2C` (stereo partly drawn), the Potency entry was “inactive”.

As to `C=C1[C@@H]2CC[C@@H]3[C@@](CCC4C(C(=O)O)(C(=O)O)C[C@@H](O[C@@H]5O[C@H](CO)[C@@H](O)[C@H](O)[C@H]5OC(=O)CC(C)C)C[C@]43C)(C2)[C@H]1O` (stereo partly drawn), the Potency entry is “inactive”.
